Experimental data as given in PubChem BioAssay (NCATS).
Results filed as inconclusive are left out. The source made the active and inactive calls. Unless noted, the call rests on the fitted dose curve; in most records, active means well fitted curve in the direction sought with a large enough effect; inconclusive means small, poorly fitted or top-dose-only effect, or another doubt; inactive means no such curve, though single readings can be large; an effect the other way counts as inactive or inconclusive.

Tests used:
[1] = Validation of Assay for Modulators of Lamin A Splicing (AID 1459; active means well fitted curve in the direction sought with a large enough effect in the signal ratio; the % refers to the signal ratio;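 further: cells exposed to compound for two days before reading; 0% is about no effect; ratio rise marks activators and ratio drop marks inhibitors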)
Procedure, shortened: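 Dual-reporter HeLa S3 line (lamin A-EGFP minigene, DsRed2) treated with compounds 48 hrs, 0.5% DMSO final. Endpoint: EGFP/DsRed2 total intensity ratio from laser-scanning microplate cytometry.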

[2] = target: DNA repair nuclease/redox regulator APEX1 (Homo sapiens) (UniProt P27695); assay: qHTS Validation Assay for Inhibitors of the Human Apurinic/apyrimidinic Endonuclease 1 (APE1) (AID 1705;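 further: TAMRA fluorescence gain over two minutes as APE1 cuts a quenched THF abasic duplex; series mostly up to about 57 µM; on the % scale 0 is the no-effect control and ±100 the full control effect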)
Chain of DNA repair nuclease/redox regulator APEX1 (Homo sapiens) (P27695 whole entry, looked up): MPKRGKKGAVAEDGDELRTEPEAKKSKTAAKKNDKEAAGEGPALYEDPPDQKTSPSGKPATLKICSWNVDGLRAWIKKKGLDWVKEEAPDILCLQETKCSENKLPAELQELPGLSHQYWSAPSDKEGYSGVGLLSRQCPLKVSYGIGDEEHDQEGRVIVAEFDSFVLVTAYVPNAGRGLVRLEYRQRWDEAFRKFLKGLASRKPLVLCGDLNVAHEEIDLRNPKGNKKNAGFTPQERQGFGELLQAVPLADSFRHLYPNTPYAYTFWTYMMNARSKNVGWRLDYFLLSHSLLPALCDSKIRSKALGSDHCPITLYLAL
Procedure, shortened: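 Substrate: 50 nM final fluorophore/quencher THF-abasic duplex. Enzyme preincubated with compounds 15 min, RT. Progress derived from fluorescence difference, third minus first kinetic read.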

[3] = Counterscreen for APE1 Inhibitors: Fluorescent Dye Displacement Validation Assay (AID 1707);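 further: plate controls were ThO with dsDNA and no compound for no effect and ThO without dsDNA for full effect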
Procedure, shortened: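 Counterscreen flags promiscuous DNA binders: compounds displacing ThO from duplex DNA (abasic THF site, 50 nM) reduce 540 nm emission (480 nm excitation). ThO 250 nM final; Tris-HCl pH 7.5 with NaCl, MgCl2 and Tween-20.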

[4] = target: Endonuclease 4 (Escherichia coli (strain K12)) (UniProt P0A6C1); assay: Counterscreen for APE1 Inhibitors: qHTS Validation Assay for Inhibitors of Endonuclease IV (AID 1708); further: on the % scale 0 is the no-effect control and ±100 the full control effect
Procedure, shortened: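 Conditions: 2 nM enzyme, 50 nM TAMRA/BHQ-2 substrate, pH 7.5 Tris buffer with 2 mM MgCl2, RT. Compound preincubation 15 min; readout three fluorescence reads 60 s apart, third-minus-first.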

[5] = qHTS for differential inhibitors of proliferation of Plasmodium falciparum line W2 (AID 1883); conditions: Potency: Plasmodium falciparum W2 proliferation inhibition;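 further: potency means the concentration at half of the fitted maximal effect; parasites grown with compound for 72 h before lysis and staining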
[6] = target: Ferritin light chain (Equus caballus) (UniProt P02791); assay: qHTS Validation Assay for Identification of Novel General Anesthetics (AID 2323); further: series mostly up to about 77 µM; on the % scale 0 is the no-effect control and ±100 the full control effect
Procedure, shortened: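 Normalized fluorescence response, scaled between free 1-AMA and 1-AMA/apoferritin complex, fitted to a four-parameter Hill equation for concentration-effect values. Binding mix: 10 uM horse-spleen apoferritin, 50% saturated 1-AMA in PBS; read 380/535 nm after 10 min.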

[7] = target: ATP-dependent DNA helicase Q1 (Homo sapiens) (UniProt P46063); assay: qHTS Validation Assay for Inhibitors of RecQ-Like Dna Helicase 1 (RECQ1) (AID 2353);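 further: plate controls were DMSO vehicle for no effect and enzyme-free control for full effect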
Procedure, shortened: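 RECQ1T1 50 nM; forked duplex (20 bp + 30-nt ss tails) 200 nM, ATP 2 mM final; pH 8.0, 2 mM MgCl2, 2.5 ug/ml poly(dI-dC); 15 min compound preincubation; discontinuous kinetic read over 2 h at RT.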

[8] = target: RecQ-like DNA helicase BLM (Homo sapiens) (UniProt P54132); assay: qHTS Validation Assay for Inhibitors of Bloom's syndrome helicase (BLM) (AID 2364);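 further: plate controls were DMSO vehicle for no effect and enzyme-free control for full effect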
Procedure, shortened: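 50 nM BLM preincubated 15 min at room temperature with compound in pH 8.0 Tris buffer containing 2.5 ug/ml poly(dI-dC); started with 200 nM TAMRA/BHQ-2 forked duplex and 2 mM ATP (final). Unwinding read as TAMRA fluorescence increase, two reads 2 h apart.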

[9] = Cytometric Cell-Based qHTS for Inhibitors of the mTORC1 Signaling Pathway in MEF (Tsc2-/-, p53-/-) Cells (AID 2660);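 further: Tsc2 and p53 null MEFs carrying empty vector with compound for 24 h; percent of cells above a phospho-rpS6 to PI ratio cutoff in each well; series mostly up to about 38 µM; plate controls were DMSO for no effect and rapamycin for full effect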
Procedure, shortened: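 Immunofluorescence qHTS of rpS6 Ser235/236 phosphorylation: MEFs (Tsc2-/-, p53-/-) treated 24 h, 37 C, in DMEM + 10% FBS. Alexa-488 signal normalized to PI count, referenced to rapamycin (7.5 nM) and DMSO; PI cell number recorded for viability.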

[10] = High Content Imaging Cell-Based qHTS for Inhibitors of the mTORC1 Signaling Pathway in MEF (Tsc2-/-, p53-/-) Cells (AID 2666);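 further: percent of cells scored positive for phospho-rpS6 Ser235/236 immunostaining by imaging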
Procedure, shortened: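 MEF Tsc2-/- p53-/- (empty vector), DMEM/10% FBS; cpd 24 h 37 °C; PFA fix, Alexa-488 p-rpS6 S235/236 Ab, Hoechst; imaged; rapamycin-defined inhibition; % positive cells/well.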

[11] = High Content Imaging Cell-Based qHTS for Inhibitors of the mTORC1 Signaling Pathway in MEF Cells (AID 2667);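 further: Tsc2-/- p53-/- MEFs stably re-expressing wild-type Tsc2 exposed 24 h; series mostly up to about 38 µM; plate controls were DMSO wells for no effect and rapamycin control wells for full effect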
Procedure, shortened: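 Read-out is the share of phospho-rpS6-positive cells per well, from Hoechst-normalized Alexa-488 Ser235/236 staining imaged on IN Cell. Cells: WT Tsc2-expressing Tsc2-/-, p53-/- MEFs exposed to compound for 24 hrs.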

[12] = Cytometry Cell-Based qHTS for Inhibitors of the mTORC1 Signaling Pathway in MEF cells (AID 2668);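 further: Tsc2-/- p53-/- mouse embryonic fibroblasts stably re-expressing wild-type Tsc2; percent cells positive for phospho-rpS6 Ser235/236 relative to propidium iodide stain; series mostly up to about 38 µM; plate controls were DMSO wells for no effect and 7.5 nM rapamycin control wells for full effect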
Procedure, shortened: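 In MEFs grown in DMEM + 10% FBS, a 24 hrs compound exposure preceded imaging of phospho-rpS6 Ser235/236 by laser-scanning cytometry.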

[13] = Validation screen for inhibitors of Lassa infection (AID 463096; calls by dose curve; further: on the % scale 0 is the no-effect control and ±100 the full control effect)
[14] = Validation screen for small molecules that induce DNA re-replication in MCF 10A normal breast cells (AID 463097); further: 0% is about no effect; nearly all actives have a fitted effect of over 60% in size
Procedure, shortened: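 Following 48 hr compound incubation (37 C, 5% CO2), MCF 10A cells receive Hoechst for 40 min at 37 C. Nuclei are then scanned (excitation 405 nm, emission 500-530 nm) for total fluorescence intensity.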

[15] = target: Ubiquitin carboxyl-terminal hydrolase 2 (Homo sapiens) (UniProt O75604); assay: qHTS Validation Assay for Inhibitors of Ubiquitin-specific Protease USP2a Using CHOP2 as the Reporter (AID 463106);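 further: plate controls were DMSO for no effect and full inhibition by NEM for full effect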
Chain of Ubiquitin carboxyl-terminal hydrolase 2 (Homo sapiens) (O75604 whole entry, looked up): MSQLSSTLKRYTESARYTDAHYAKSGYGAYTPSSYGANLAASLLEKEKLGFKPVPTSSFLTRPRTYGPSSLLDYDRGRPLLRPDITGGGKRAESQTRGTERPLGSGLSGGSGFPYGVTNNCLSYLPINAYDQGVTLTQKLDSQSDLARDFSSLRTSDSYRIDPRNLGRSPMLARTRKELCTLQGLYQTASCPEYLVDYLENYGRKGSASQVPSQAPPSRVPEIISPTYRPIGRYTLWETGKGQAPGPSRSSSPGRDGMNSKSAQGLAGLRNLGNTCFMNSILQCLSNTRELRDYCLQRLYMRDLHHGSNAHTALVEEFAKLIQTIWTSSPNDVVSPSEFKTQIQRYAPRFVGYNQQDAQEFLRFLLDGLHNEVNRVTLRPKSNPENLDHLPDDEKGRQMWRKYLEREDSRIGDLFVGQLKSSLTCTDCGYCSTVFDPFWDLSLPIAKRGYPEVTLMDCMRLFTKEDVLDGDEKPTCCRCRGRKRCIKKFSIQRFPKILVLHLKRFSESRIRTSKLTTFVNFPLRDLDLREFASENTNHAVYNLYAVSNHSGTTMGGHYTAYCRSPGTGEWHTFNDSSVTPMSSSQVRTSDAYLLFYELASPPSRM
Procedure, shortened: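 Fluorescence read-out at Ex 485nm/Em 531nm after 60min RT, following addition of 25nM Ub-CHOP2 plus 25nM reporter substrate to USP2 core (10nM) pretreated 30min with compound. Data normalized to NEM full inhibition; concentration-response curves fitted.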

[16] = target: DNA polymerase III PolC-type (Bacillus subtilis (strain 168)) (UniProt P13267); assay: qHTS Validation Assay for the Inhibitors of DNA Replication in Gram-Positive Bacteria (AID 485295);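 further: reconstituted holoenzyme with PolC plus beta clamp SSB and primase; PicoGreen fluorescence of double-stranded DNA made on primed circular M13 template; series mostly up to about 57 µM; 0% = DMSO wells and -100% = EDTA-quenched background wells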
Chain of DNA polymerase III PolC-type (Bacillus subtilis (strain 168)) (P13267 whole entry, looked up): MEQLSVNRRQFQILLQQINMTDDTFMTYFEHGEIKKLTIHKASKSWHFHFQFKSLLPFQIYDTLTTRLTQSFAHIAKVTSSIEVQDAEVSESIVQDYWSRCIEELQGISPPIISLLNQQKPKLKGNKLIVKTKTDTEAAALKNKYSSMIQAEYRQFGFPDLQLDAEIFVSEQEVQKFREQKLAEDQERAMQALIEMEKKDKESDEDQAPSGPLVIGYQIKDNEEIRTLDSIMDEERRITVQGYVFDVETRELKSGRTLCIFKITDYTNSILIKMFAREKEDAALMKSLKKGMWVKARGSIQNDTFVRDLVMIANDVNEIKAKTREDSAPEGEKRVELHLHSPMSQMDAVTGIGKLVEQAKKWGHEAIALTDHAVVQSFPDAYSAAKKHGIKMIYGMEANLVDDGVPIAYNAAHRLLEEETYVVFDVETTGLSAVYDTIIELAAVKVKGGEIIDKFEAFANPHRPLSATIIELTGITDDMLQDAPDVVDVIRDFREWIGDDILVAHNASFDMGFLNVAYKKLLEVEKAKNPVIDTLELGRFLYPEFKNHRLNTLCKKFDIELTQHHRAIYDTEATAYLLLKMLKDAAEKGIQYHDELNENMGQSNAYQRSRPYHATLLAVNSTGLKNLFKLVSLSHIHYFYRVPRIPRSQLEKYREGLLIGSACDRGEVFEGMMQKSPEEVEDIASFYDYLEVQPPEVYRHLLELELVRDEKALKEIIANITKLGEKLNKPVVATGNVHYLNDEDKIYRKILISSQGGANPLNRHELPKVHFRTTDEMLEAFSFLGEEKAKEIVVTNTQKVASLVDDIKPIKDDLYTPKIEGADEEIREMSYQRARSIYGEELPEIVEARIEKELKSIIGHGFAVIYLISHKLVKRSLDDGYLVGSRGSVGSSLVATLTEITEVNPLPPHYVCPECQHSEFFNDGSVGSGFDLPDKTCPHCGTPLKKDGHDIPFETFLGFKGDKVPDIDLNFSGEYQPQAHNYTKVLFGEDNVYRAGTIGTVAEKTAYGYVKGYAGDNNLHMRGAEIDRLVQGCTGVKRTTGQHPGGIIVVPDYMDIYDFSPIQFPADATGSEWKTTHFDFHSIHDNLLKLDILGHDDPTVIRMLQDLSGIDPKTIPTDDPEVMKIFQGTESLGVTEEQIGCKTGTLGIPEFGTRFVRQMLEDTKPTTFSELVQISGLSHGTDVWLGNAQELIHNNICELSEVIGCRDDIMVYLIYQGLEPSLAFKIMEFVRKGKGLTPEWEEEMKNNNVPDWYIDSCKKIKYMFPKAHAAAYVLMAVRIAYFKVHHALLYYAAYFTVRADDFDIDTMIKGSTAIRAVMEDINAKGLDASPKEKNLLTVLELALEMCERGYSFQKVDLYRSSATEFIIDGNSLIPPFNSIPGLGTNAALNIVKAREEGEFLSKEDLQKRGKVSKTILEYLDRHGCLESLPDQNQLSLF
Procedure, shortened: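 Inhibition of DNA synthesis by the reconstituted PolC holoenzyme, monitored through PicoGreen staining of dsDNA formed from ssM13Gori, dNTPs and NTPs, with compound preincubation and room-temperature reaction.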

[17] = target: Tumor susceptibility gene 101 protein (Homo sapiens) (UniProt Q99816); assay: qHTS Validation Assay for Iinhibitors of HIV-1 Budding by Blocking the Interaction of PTAP/TSG101 (AID 485342; calls by dose curve; further: 0% is about no effect)
Procedure, shortened: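 Compound wells held the Tsg101 binding domain (10 uM) and a FITC-conjugated PTAP peptide (50 nM) in buffer at pH 7.5 containing 0.15 M NaCl and 0.01% Tween 20; polarization was recorded after 20 min, r.t.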

[18] = qHTS Validation Assay to Find Inhibitors of Chronic Active B-Cell Receptor Signaling (AID 485345; active means well fitted curve in the direction sought with a large enough effect in the main read-out, with a control signal flat, not every such curve was filed as active;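 further: 0% = untreated basal cells and 100% = 10 µM MG-132 proteasome inhibitor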)
Procedure, shortened: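 TMD8 ABC-DLBCL cells stably carrying doxycycline-inducible IkappaBalpha–green luciferase fusion plus unfused red luciferase; compounds 46 uM to 3 nM, 4 h at 37C with doxycycline. Corrected green/red luminescence ratio normalized to 10 uM MG-132 and basal cell wells; curves fitted.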

[19] = target: Beta-2 adrenergic receptor (Homo sapiens) (UniProt P07550); assay: qHTS validation assay of beta-arrestin-biased ligands of beta2-adrenergic receptor (AID 485366); further: 0% is about no effect
Procedure, shortened: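 Agonism was measured as beta-arrestin recruitment to recombinant beta2-AR, releasing tTA to drive luciferase. Cells were exposed for 18 hr at 37 degrees C to a series up to 46 microM. %Activity from corrected luminescence gave concentration-response curves.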

[20] = Quantitative high throughput screen for delayed death inhibitors of the malarial parasite plastid, 96 hour incubation (AID 488745); further: series mostly up to about 29 µM; on the % scale 0 is the no-effect control and ±100 the full control effect; nearly all actives have a fitted effect of over 70% in size
Procedure, shortened: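 Decreased firefly luciferase luminescence indicates inhibited growth of reporter-integrated P. falciparum after two generations (96 h, 37 C, 5% CO2). Infected erythrocytes at 0.1% parasitemia, 2% hematocrit, in Albumax-supplemented RPMI 1640.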

[21] = Quantitative high throughput screen for delayed death inhibitors of the malarial parasite plastid, 48 hour incubation (AID 488752); further: on the % scale 0 is the no-effect control and ±100 the full control effect; nearly all actives have a fitted effect of over 65% in size
Procedure, shortened: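 One-generation (48 h) growth assay: a decrease in luciferase signal from an integrated reporter in P. falciparum-infected red cells (0.1% parasitemia, 2% hematocrit) after compound exposure at 37 C indicates parasite inhibition.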

[22] = target: Thioredoxin reductase 1, cytoplasmic (Rattus norvegicus) (UniProt O89049); assay: qHTS Assay for Substrates of Mammalian Selenoprotein Thioredoxin Reductase 1 (TrxR1) (AID 488772);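 further: series mostly up to about 57 µM; 0% is about no effect; a drop in NADPH fluorescence below the no-compound background marks a TrxR1 substrate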
Chain of Thioredoxin reductase 1, cytoplasmic (Rattus norvegicus) (O89049 whole entry, looked up): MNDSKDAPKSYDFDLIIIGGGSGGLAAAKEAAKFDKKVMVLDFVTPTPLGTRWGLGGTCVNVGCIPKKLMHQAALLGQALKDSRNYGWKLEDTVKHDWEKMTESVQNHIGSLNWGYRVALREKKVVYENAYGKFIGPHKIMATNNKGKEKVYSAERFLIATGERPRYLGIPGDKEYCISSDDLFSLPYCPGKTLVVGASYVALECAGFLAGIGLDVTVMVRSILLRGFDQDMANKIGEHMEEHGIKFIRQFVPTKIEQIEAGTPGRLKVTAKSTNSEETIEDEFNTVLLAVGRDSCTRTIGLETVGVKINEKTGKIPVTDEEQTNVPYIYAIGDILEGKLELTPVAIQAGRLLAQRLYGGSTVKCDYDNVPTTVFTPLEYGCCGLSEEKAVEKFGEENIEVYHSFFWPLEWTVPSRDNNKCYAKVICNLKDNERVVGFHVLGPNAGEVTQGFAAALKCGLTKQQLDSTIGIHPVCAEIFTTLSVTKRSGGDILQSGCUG
Procedure, shortened: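 In this dual-purpose format, potential substrates are identified from the first fluorescence read after selenite addition, not from the 8-minute delta. Rat enzyme is preincubated with NADPH and then with compound at ~22 deg C.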

[23] = target: Thioredoxin reductase 1, cytoplasmic (Rattus norvegicus) (UniProt O89049); assay: qHTS Assay for Inhibitors of Mammalian Selenoprotein Thioredoxin Reductase 1 (TrxR1) (AID 488773); conditions: Potency: inhibition;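 further: drop in NADPH fluorescence over an 8 min run after selenite addition; series mostly up to about 57 µM; on the % scale 0 is the no-effect control and ±100 the full control effect; nearly all actives have a fitted effect of over 40% in size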
Procedure, shortened: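 Inhibition is scored from the loss of NADPH fluorescence between first and last reads of an 8-min kinetic run. Selenite (400 uM) was the substrate, added after 15 min compound preincubation at room temperature.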

[24] = target: Flap endonuclease 1 (Homo sapiens) (UniProt P39748); assay: qHTS Validation Assay for the Inhibitors of Human Flap endonuclease 1 (FEN1) (AID 488816); further: on the % scale 0 is the no-effect control and ±100 the full control effect
Procedure, shortened: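 Enzyme reagent 10 nM; cpds pinned; 15 min RT preinc.; substrate 50 nM final; reads t=0 and 15 min; no-enzyme buffer wells as neg. control; normalized data, 4-parameter Hill fit.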

[25] = target: M-phase phosphoprotein 8 (Homo sapiens) (UniProt Q99549); assay: qHTS Validation Assay for Inhibitors for MPP8 Chromodomain Interactions with Methylated Histone Tails (AID 488949);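 further: 50 nM MPP8 with 50 nM peptide preformed then compounds added for 30 min; AlphaScreen signal from MPP8 chromodomain bound to biotinylated H3K9me3 peptide; top concentration of the series differs between compounds; on the % scale 0 is the no-effect control and ±100 the full control effect; nearly all actives have a fitted effect of over 55% in size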
Chain of M-phase phosphoprotein 8 (Homo sapiens) (Q99549 whole entry, looked up): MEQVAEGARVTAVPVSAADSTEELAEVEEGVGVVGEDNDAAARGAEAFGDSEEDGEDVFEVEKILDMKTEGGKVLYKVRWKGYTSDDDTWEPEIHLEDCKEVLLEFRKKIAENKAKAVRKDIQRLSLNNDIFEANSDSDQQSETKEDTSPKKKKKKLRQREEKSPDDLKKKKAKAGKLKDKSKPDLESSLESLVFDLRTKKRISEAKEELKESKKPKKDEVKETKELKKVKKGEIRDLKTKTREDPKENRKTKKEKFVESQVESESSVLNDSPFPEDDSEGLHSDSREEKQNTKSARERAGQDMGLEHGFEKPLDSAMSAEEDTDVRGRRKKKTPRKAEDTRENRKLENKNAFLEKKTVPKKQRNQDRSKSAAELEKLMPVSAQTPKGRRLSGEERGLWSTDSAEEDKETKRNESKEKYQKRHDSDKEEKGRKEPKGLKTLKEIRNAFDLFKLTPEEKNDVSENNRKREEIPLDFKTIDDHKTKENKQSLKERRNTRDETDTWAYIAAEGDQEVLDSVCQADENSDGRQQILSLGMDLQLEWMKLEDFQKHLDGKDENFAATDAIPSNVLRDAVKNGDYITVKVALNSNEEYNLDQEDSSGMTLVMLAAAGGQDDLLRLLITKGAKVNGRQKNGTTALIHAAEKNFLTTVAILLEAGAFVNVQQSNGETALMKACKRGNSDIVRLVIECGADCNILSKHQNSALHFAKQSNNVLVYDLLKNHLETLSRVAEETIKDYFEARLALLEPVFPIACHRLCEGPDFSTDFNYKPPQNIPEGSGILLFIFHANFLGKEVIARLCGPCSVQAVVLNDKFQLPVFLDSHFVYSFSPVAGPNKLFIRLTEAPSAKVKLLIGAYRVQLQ
Procedure, shortened: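 Chemiluminescent proximity assay: histidine-tag capture via nickel acceptor beads, biotin peptide via streptavidin donor beads. Protein and peptide each at 50 nM, pH 7.4, with 30 min incubations at room temperature for complex formation, compound exposure and bead binding.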

[26] = target: Chromobox protein homolog 1 (Homo sapiens) (UniProt P83916); assay: qHTS Validation Assay for Inhibitors of HP1-beta Chromodomain Interactions with Methylated Histone Tails (AID 488953);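 further: loss of AlphaScreen luminescence from HP1-beta binding biotinylated H3K9me3 peptide; series mostly up to about 110 µM; on the % scale 0 is the no-effect control and ±100 the full control effect; nearly all actives have a fitted effect of over 50% in size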
Procedure, shortened: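 AlphaScreen proximity signal from streptavidin donor and nickel chelate acceptor beads (final 10 ug/mL) after 30 min dark incubation. Compounds had 30 min at room temperature with preformed complex of 50 nM HP1-beta and 50 nM b-H3(1-18)K9me3 in PBS pH 7.4 with 0.01% Tween-20.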

[27] = target: Transient receptor potential cation channel subfamily V member 1 (Homo sapiens) (UniProt Q8NER1); assay: HTS Assay for Compounds that Act as Enhancers of the Vanilloid Receptor 1 (AID 488979); further: 0% is about no effect
Procedure, shortened: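 TRPV1 cells loaded with Fluo-8 calcium dye; compound added and Ca2+ signal (ex 480/em 520 nm) followed 3 min, then capsaicin at EC20 added and read 2 more min to detect enhancement.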

[28] = target: Thyrotropin receptor (Homo sapiens) (UniProt P16473); assay: qHTS Assay for Antagonists of the Thyroid Stimulating Hormone Receptor (AID 488980); further: series mostly up to about 58 µM; 0% is about no effect
Chain of Thyrotropin receptor (Homo sapiens) (P16473 whole entry, looked up): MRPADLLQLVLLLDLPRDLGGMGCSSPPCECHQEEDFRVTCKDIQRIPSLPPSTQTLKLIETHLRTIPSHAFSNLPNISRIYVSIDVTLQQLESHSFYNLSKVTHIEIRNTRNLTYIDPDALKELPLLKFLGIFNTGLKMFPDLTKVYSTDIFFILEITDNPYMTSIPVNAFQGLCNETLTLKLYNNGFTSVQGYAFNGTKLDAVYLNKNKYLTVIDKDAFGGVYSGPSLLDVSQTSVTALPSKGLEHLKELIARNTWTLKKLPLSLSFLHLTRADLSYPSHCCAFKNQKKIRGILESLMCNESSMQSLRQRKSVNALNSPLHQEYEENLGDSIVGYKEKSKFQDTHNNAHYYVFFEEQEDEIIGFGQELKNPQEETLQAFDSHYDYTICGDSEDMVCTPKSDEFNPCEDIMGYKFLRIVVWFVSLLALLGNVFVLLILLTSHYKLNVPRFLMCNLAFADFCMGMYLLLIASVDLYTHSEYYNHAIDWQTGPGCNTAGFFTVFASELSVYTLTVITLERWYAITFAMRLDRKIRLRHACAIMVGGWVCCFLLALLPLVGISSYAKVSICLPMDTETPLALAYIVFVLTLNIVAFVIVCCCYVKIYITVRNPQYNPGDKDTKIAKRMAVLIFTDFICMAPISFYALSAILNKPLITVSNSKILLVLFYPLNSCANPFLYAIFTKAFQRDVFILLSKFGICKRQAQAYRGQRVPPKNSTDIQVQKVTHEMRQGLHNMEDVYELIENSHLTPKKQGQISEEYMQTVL
Procedure, shortened: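 Inhibition of TSH-stimulated cAMP accumulation was quantified by homogeneous time-resolved FRET in TSHR-transfected HEK293 cells. Agonist: TSH, 4 nM final (EC80).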

[29] = target: D(1A) dopamine receptor (Homo sapiens) (UniProt P21728); assay: HTS Assay for Allosteric Agonists of the Human D1 Dopamine Receptor: Primary Screen for Agonists (AID 488981)
Chain of D(1A) dopamine receptor (Homo sapiens) (P21728 whole entry, looked up): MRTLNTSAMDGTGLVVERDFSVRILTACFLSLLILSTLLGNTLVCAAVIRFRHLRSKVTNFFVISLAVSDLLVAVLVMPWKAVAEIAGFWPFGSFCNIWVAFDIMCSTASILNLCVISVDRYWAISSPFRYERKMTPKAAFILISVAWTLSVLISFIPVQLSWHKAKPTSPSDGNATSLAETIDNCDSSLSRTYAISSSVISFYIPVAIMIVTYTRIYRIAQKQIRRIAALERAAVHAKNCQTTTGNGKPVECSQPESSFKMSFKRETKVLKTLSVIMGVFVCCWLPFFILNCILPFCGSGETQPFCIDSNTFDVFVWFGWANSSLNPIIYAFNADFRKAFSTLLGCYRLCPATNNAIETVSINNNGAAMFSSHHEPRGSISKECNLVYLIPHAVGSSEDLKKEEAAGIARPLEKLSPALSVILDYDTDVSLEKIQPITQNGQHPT
Procedure, shortened: (§1)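 Tetracycline-induced HEK293 Trex D1 cells with forced coupling to calcium, loaded with no-wash calcium dye; kinetic fluorescence read 180 s after compound addition for agonism, then a further 180 s after an EC20 dopamine challenge for potentiation.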

[30] = target: D(1A) dopamine receptor (Homo sapiens) (UniProt P21728); assay: HTS Assay for Allosteric Agonists of the Human D1 Dopamine Receptor: Primary Screen for Potentiators (AID 488982)
Procedure, shortened: as §1

[31] = target: D(1A) dopamine receptor (Homo sapiens) (UniProt P21728); assay: HTS Assay for Allosteric Agonists of the Human D1 Dopamine Receptor: Primary Screen for Antagonists (AID 488983)
Procedure, shortened: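 Calcium-flux read-out in inducible HEK293 T-REx cells expressing D1, dye-loaded 30–90 min at room temperature. Kinetic reads: 180 s after compound (agonist phase), then 180 s after an EC80 dopamine challenge.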

[32] = Validation screen for small molecules that induce genotoxicity in human embryonic kidney (HEK293T) cells expressing luciferase-tagged ELG1 (AID 493106)
Procedure, shortened: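 ELG1-luciferase reporter readout (ONE-Glo, 30 min, room temperature) after 16 hr compound treatment at 37 °C of HEK293T cells at 2,000 per well. Rising luminescence flags genotoxic stress.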

[33] = target: ATPase family AAA domain-containing protein 5 (Homo sapiens) (UniProt Q96QE3); assay: Validation screen for small molecules that inhibit ELG1-dependent DNA repair in human embryonic kidney (HEK293T) cells expressing luciferase-tagged ELG1 (AID 493107)
Procedure, shortened: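 Luciferase read-out, ONE-Glo, 30 min at room temperature, follows 16 h co-exposure at 37 C of compound and the DNA-damaging agent 5-fluorouridine. Cells: HEK293T with ELG1-luciferase fusion, 2,000 per well, DMSO as vehicle.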

[34] = target: Thyrotropin-releasing hormone receptor (Homo sapiens) (UniProt P34981); assay: qHTS for Small Molecule Agonists and Allosteric Enhancers of Human TRH Receptor: Validation Screen for Agonists (AID 493127;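 active means calcium activation more than 3 SD above the typical response in the agonist read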); conditions: TRH receptor agonist cell assay; at 2 µM; active compounds read high
Procedure, shortened: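 Compound-evoked intracellular calcium release in fluo-8-loaded TRHR cells, read kinetically on FDSS (Ex 480/Em 530, 1 s/cycle) after 23 nL pintool transfer. Agonist phase preceded 10 nM TRH EC20 addition.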

[35] = Nrf2 qHTS screen for inhibitors: Validation (AID 493153; active means well fitted inhibition curve with a large enough effect in the main read-out, with a control signal flat, not every such curve was filed as active); conditions: Potency: luciferase luminescence; viability change: measured here: cytotoxicity max response
Procedure, shortened: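 Concentration-response on A549 ARE_Fluc reporter cells exposed 18-24 h at 37 C, 5% CO2. Cytotoxicity read first by CellTiter-Fluor fluorescence (Ex 405/Em 525), then Nrf2 inhibition by BugLite luminescence after 15 min.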

O=[N+]([O-])c1ccc(O[C@@H]2O[C@H](CO)[C@@H](O)[C@H](O)[C@H]2F)c([N+](=O)[O-])c1
active: Potency [5] 11.2 µM
inactive: outcome [1] | Potency [2] | Potency [3] | outcome [4] | outcome [6] | Potency [7] | Potency [8] | outcome [9] | Potency [10] | Potency [11] | Potency [12] | Potency [13] | Potency [14] | Potency [15] | Potency [16] | outcome [17] | outcome [18] | outcome [19] | Potency [20] | Potency [21] | outcome [22] | Potency [23] | Potency [24] | Potency [25] | Potency [26] | outcome [27] | outcome [28] | outcome [29] | Potency [30] | outcome [31] | outcome [32] | Potency [33] | activation [34] 1.06% | Potency [35]
